# Bioassay records (PubChem BioAssay)
# Platelet DG rel = modulates dense granule release in human platelets; human platelet-rich plasma, SFLLRN dense granule ATP release, luminescence; inhibition, %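 (compounds screened at 7.5 µM in platelet-rich plasma)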; 300,000 compounds, 0.22% hits; AID 1663;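 active = mean replicate score, as percent of positive control, at or above 50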
# HSP90 refold inh = inhibitors of HSP90 luciferase refolding in rabbit reticulocyte lysate | luciferase refolding luminescence, 3 h | inhibition, % at 5.6 µM | 290,000 compounds, 0.91% hits | AID 1789;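 active = inhibition above the screen-wide mean plus 3 SD, computed separately per campaign, cut at about 16% in these data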;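 note: 0% = DMSO wells and 100% = 60 µM geldanamycin wells; inhibitors lower the luminescence because luciferase stays unfolded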
# dFosB act = activators of mouse delta FosB homodimer; P13346; activation, % at 25 µM; purified delta FosB, TAMRA-CDK5 oligo fluorescence polarization; percent of positive-control signal above neutral wells; AID 493131; 340,000 compounds, 0.99% hits;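 active = mean activation above about 17%, with every replicate also reaching it, limit read from the data, passing the limit was not always enough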
# Target sequence (P13346 whole entry, looked up): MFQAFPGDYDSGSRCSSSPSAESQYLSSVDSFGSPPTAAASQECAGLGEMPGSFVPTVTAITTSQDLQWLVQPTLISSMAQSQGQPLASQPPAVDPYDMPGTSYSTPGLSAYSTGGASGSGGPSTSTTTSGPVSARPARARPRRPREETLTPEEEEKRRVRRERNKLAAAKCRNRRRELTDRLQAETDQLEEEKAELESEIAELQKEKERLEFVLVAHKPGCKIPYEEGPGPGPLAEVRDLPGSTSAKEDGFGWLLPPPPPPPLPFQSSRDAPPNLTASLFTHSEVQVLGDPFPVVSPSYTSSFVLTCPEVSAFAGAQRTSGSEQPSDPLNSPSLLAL
# MPTP block = inhibitors of mitochondrial permeability transition pore; isolated mouse mitochondria, Ca2+ swelling absorbance, 30 min; inhibition, % at 10 µM; 360,000 compounds, 1.4% hits;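 active = inhibition of 50% or more, scaled per plate between neutral and stimulator controls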;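 note: 0% = DMSO wells given calcium and 100% = 1 mM EGTA wells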
# HSF1 activator = increases HSF-1 driven luciferase reporter signal | NIH3T3-HGL HSF-1 luciferase reporter, MG132, 8 h; 100% = twice DMSO control signal | activation, % at 9 µM | 300,000 compounds, 1.7% hits | AID 504408;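 active = mean replicate activation of at least 50% with a set share of replicates each reaching 50%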;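 note: 0% = median of the neutral control wells and 100% = twice that signal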
# HSF1 inh = HSF1 inhibition; 300,000 compounds, 0.77% hits; activity change, negative = inhibition, % at 7.5 µM (by protocol); AID 2098; NIH3T3-HGL HSE-luciferase, MG132-induced, luminescence 8 h; stronger effect = lower value;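 active = more than half of replicate wells show activity change below -50%, luminescence cut by over half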;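 note: luciferase reports HSF-1 transcriptional activity via heat shock element; 0% = median of DMSO wells and -100% = zero luminescence signal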
# Starred values were filed as active, the others as inactive; ? = inconclusive; . = no result shown. Most compounds without a hit are left out; they make up all but 4.9% or so of the library.
SMILES,Platelet DG rel,HSP90 refold inh,dFosB act,MPTP block,HSF1 activator,HSF1 inh
CC1CC(C)CN(C(=O)CSc2ncnc3sccc23)C1 (stereo not given),.,.,-14.0,-0.6,.,.
COc1ccc(N=Nc2n(C)c3ccccc3[n+]2C)cc1,98.2*,79.2*,.,.,-45.3,-27.2
Cc1ccc(C(C)C)c(OCCn2ccnc2C)c1,7.5,2.3,-4.4,1.2,-14.9,2.7
O=S(=O)(c1cc(F)ccc1F)N1CCN(c2ccccn2)CC1,1.1,-7.8,1.0,1.8,-9.3,5.2
Cc1ccc(NC(=O)C(=O)NCCOc2ccc(Cl)cc2)c(C)c1,-6.8,-3.9,4.6,-0.6,10.0,-1.5
Cn1ncc([N+](=O)[O-])c1C(=O)Nc1ccc(-c2nc3ccccc3o2)cc1,18.1,1.8,-7.9,-0.8,56.3*,18.7
O=C1OC2(c3ccccc31)c1ccccc1-c1ccccc12,.,.,1.6,-0.6,.,.
CS(=O)(=O)c1ccc2nc(NC(=O)c3ccc(=O)[nH]c3)sc2c1,4.3,3.4,-17.8,0.3,-34.5,-14.3
O=C(O)CSc1cc(NS(=O)(=O)c2ccc(Br)cc2)c2ccccc2c1O,-5.1,15.9,-13.4,4.6,114.0*,59.4
O=C(NCCO)c1cc(-c2cc(C(=O)NCCO)c3ccccc3n2)nc2ccccc12,0.7,2.1,-7.4,-0.3,10.7,-6.1
COc1ccc(C(=O)CSc2nnc(-c3cnccn3)n2Cc2ccco2)cc1,-4.3,2.4,-11.5,-0.2,-5.2,-5.4
C(=N\NC1=Nc2cccc3cccc1c23)/c1ccccn1,-0.2,-4.2,-2.4,3.8,-72.6,-71.3*
O=C(CSc1ccc(F)cc1)Nc1ccc(C2SCCS2)cc1,-9.0,-4.6,-6.6,7.0,59.8*,45.8
CO/N=C/c1ccc(N2CCN(C(=O)c3ccc(F)cc3)CC2)c([N+](=O)[O-])c1,-1.8,-3.8,-16.4,8.8,-6.4,-5.6
CC(C)(O)C#Cc1ccc(C(=O)NC2CCCCC2)s1,-0.4,-4.1,-11.7,-1.3,16.3,10.4
O=C(C[n+]1cccc(C(=O)Nc2ccccc2)c1)c1ccc(Cl)cc1,.,.,.,3.1,.,.
Nc1ncnc2c1ncn2[C@@H]1O[C@H](CO)[C@@H](O)[C@H]1O,80.9*,-1.1,6.9,-0.4,4.1,-5.7
CC1=NNC(=O)C1CCC(=O)N/N=C/C(Br)=C/c1ccccc1 (stereo not given),19.3,-3.0,-10.6,0.0,88.0*,66.5
OC(c1ccccc1)(c1nc(/C=C/c2ccccc2)cs1)C(F)(F)F (stereo not given),.,.,.,0.9,.,.
CC(=O)c1cccc(NC(=O)CN2C(=S)NC(C)(C)CC2C)c1 (stereo not given),1.8,2.5,-5.9,-1.7,-71.0,-62.0*
COc1ccc2nc(SC)c(C#N)cc2c1,-7.1,0.7,2.6,1.8,142.6*,96.2
C/C=C/C=C/[C@H]1Cc2cc(O)cc(O)c2O1,-4.8,.,.,.,2.8,-0.7
Cc1nc2cc(-c3ccccc3)sc2c(=O)n1N,89.7*,49.1*,4.7,0.5,-58.2,-53.0*
CC(=O)Nc1cccc(C)c1,.,.,-2.0,-2.4,.,.
COC(=O)C1=C(C)NC2=C(C(=O)CC(C)(C)C2)C1c1cn(Cc2ccc(Br)cc2)nc1-c1ccccc1 (stereo not given),.,0.4,-10.3,1.0,74.1*,37.3
Clc1ccc2nc(CSc3nnc4ccccn34)cn2c1,-22.4,9.8,-7.6,-2.1,68.1*,27.3
O=C(c1ccncc1)N1CCN(S(=O)(=O)c2ccc(F)cc2)CC1,6.9,-0.4,0.2,0.1,-22.8,-2.4
COC(=O)C(C#N)c1nc2ccccc2nc1N1CCN(Cc2ccc3c(c2)OCO3)CC1 (stereo not given),55.9*,.,.,.,19.5,1.8
C/C(=N\NC(=O)c1ccoc1C)c1cccc2ccccc12,-1.0,2.5,-18.5,0.1,57.3*,31.0
Oc1c(Cl)cccc1C=Nc1cc(C(F)(F)F)ccc1N1CCCC1,?,-0.8,-4.1,2.0,4.8,-0.7
